Assay outcomes (PubChem BioAssay)
This is a sample that favours compounds with a hit; in the whole collection about 3.4% have one here.
SIRT5 inh: blocks human SIRT5 desuccinylation of peptide | Purified SirT5, succinyl-peptide AMC, trypsin-coupled fluorescence | inhibition, % at 15 µM | 330,000 compounds, 1.1% hits | AID 652115; in the data active = inhibition above about 15%
Target sequence (Q9NXA8 whole entry, looked up): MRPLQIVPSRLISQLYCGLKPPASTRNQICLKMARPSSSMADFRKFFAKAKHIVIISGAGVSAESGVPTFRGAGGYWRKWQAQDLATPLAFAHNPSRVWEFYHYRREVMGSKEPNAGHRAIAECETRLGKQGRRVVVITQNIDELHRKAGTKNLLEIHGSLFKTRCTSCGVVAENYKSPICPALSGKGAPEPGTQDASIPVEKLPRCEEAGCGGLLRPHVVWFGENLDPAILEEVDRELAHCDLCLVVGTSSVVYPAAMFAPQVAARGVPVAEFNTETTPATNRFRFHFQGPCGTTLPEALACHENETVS
LGR2 inh: inhibitors of bursicon-induced Drosophila LGR2 receptor cAMP signaling; 380,000 compounds, 0.35% hits; HEK293 LGR2, CRE-luciferase, bursicon-stimulated, 4 h; inhibition, % at 9.99 µM;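 active = drop in luminescence signal, shown as inhibition above about 50% in the replicate tests, limit read from the data, passing the limit was not always enough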;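 also: agonist challenge used bursicon conditioned medium at about half maximal strength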
rRNA inh HTS: selective bacterial rRNA inhibition in E. coli; E. coli WT GFP vs humanized-ribosome RFP mutants, fluorescence, 24 h; stronger effect = lower value; DMSO median 0, no signal -100; GFP signal change (wild-type ribosome), % (concentration not given with the values); 350,000 compounds, 1.6% hits; AID 720706;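 active = significant combined selectivity score with lowered wild-type GFP, culture density cut under 30%, mutant RFP and density less affected; inactive = any of these conditions unmet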
PAX8 reporter: inhibitors of PAX8 transcriptional activity in RMG-I cells; RMG-I TPO-luciferase reporter, SteadyGlo, 24 h; inhibition, % at 12.6 µM; 360,000 compounds, 1.2% hits;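 active = mean replicate inhibition at least 60% with every replicate also reaching 60%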;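 also: luciferase light reporting Pax8 driven TPO promoter activity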
EWS-Fli inh: EWS/Fli transcriptional activity inhibition | AID 651661 | 350,000 compounds, 0.67% hits | A673 NR0B1-luciferase reporter, viability-normalised | inhibition, % at 12.6 µM;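 active = mean inhibition of at least 50% after viability correction, with every replicate also passing that limit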;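 also: firefly luciferase signal divided by Alamar Blue viability fluorescence both relative to DMSO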
PGC1a acetyl inh: lowers PGC1a acetylation signal in U2OS cells | AlphaScreen anti-acetyl-lysine; with virally co-expressed GCN5 acetyltransferase | inhibition, % at 15.6 µM | 350,000 compounds, 0.17% hits | AID 651687;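 active = every replicate shows inhibition of at least 40%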
Of the large screens only hits and unclear results are named; the others gave an inactive call; ! = not active in a repeat.

O=C(c1ccccc1)N1CC(=O)N2[C@@H](CO)[C@H](c3ccc(C4=CCCC4)cc3)[C@@H]2C1	none
COc1ccccc1-c1ccc2c(c1)O[C@H](CN(C)C(=O)c1ccccc1)[C@@H](C)CN([C@H](C)CO)S2(=O)=O	none
O=C(/C=C/c1cccc(F)c1)Nc1cc(S(=O)(=O)N2CCOCC2)ccc1N1CCCC1	none
Cc1ccc(C(=O)OC(C)CN2CCN(C)CC2)cc1 (stereo not given)	SIRT5 inh 22.1
COc1ccc2c3c(n(C)c2c1)[C@@H](CO)N(C(=O)c1ccccn1)CC31CCN(C)CC1	none (no result: SIRT5 inh, PAX8 reporter)
COc1ccccc1N(CC(=O)NCCSCc1ccccc1)S(=O)(=O)c1ccc(C)cc1	none (no result: PGC1a acetyl inh)
Cc1ccc2c(c1)c(C1=c3ccccc3=NC1=O)c(O)n2C	EWS-Fli inh 64 (no result: PGC1a acetyl inh)
CCCNC(=O)N1C[C@@H](C)[C@@H](OC)CN(C)C(=O)c2ccc(NC(C)=O)cc2OC[C@@H]1C	none
Cc1cc(OCC(=O)NC(C)C)cc(C)c1Br	PAX8 reporter 65.1 (no result: PGC1a acetyl inh)
Cc1cc(OC(C)C(=O)NCC(O)c2ccccc2)c2c(C)c(C)c(=O)oc2c1 (stereo not given)	none
COc1ccc(/C=C/C(=O)CC(O)(c2ccccc2)C(F)(F)F)cc1 (stereo not given)	none (no result: SIRT5 inh, LGR2 inh, rRNA inh HTS, PAX8 reporter, EWS-Fli inh)
CCOC(=O)c1sc2nc(NC(=O)C(C)(C)C)sc2c1C	rRNA inh HTS -20
CCCCCCCSc1nnc(-c2ccccc2N)c(=O)[nH]1	EWS-Fli inh 56
Cc1cc(C(=O)COC(=O)c2ccc(O)cc2)c(C)n1-c1ccccc1F	rRNA inh HTS -29.2 (no result: PGC1a acetyl inh)
COc1ccc(S(=O)(=O)Nc2ccc3c(c2)C(=O)N([C@@H](C)CO)C[C@@H](C)[C@@H](CN(C)S(=O)(=O)c2ccc(C)cc2)OCCCC[C@H](C)O3)cc1	none
CC1(C(=O)Nc2ccc3c(c2)OCO3)Cc2c(-c3cccc(C(N)=O)c3)ccnc2O1 (stereo not given)	EWS-Fli inh 58.7
C[C@H](CO)N1C[C@H](C)[C@@H](CN(C)S(=O)(=O)c2ccc(Cl)cc2)Oc2c(NC(=O)c3nc4ccccc4s3)cccc2C1=O	PAX8 reporter 72
COc1ccccc1-c1ccc(SCc2ccc(F)cc2)nn1	rRNA inh HTS -31
Nc1cc(N)c2c(c1)C(=O)c1ccccc1-2	none
COC(=O)c1c(NC(=O)C(Cl)Cl)sc2c1C(C(=O)OC)CC2 (stereo not given)	PAX8 reporter 64 (no result: PGC1a acetyl inh)
Cc1cccc2c(CC(=O)Nc3ccccc3)noc12	PAX8 reporter 64
COCC(=O)N1[C@H](C(=O)N2CCCCC2)[C@@H](CO)[C@@H]2Cn3c(ccc(C4=CCCC4)c3=O)[C@@H]21	none (no result: PAX8 reporter, PGC1a acetyl inh)
Cc1ccc(-c2nnc(COC(=O)c3ccco3)o2)cc1	none (no result: PGC1a acetyl inh)
COc1ccc(CCC(C)NC2CCCCCCC2)cc1 (stereo not given)	none
COc1ccccc1C(=O)Nc1ccc2c(c1)OC[C@@H](C)N(C(C)=O)C[C@@H](C)[C@@H](OC)CN(C)C2=O	none
CCOC(=O)C1=C(C)N=c2sc(=Cc3cc(Cl)c(OCC(=O)O)c(OC)c3)c(=O)n2C1c1ccccc1Cl (stereo not given)	SIRT5 inh 24 (no result: PGC1a acetyl inh)
C[C@@H]1CCCCO[C@H](CN(C)C(=O)C2CCCCC2)[C@H](C)CN([C@@H](C)CO)C(=O)c2cc(NC(=O)Nc3ccc(F)cc3)ccc2O1	SIRT5 inh 16
CO[C@H]1CN(C)C(=O)c2ccc(NC(=O)NC(C)C)cc2OC[C@@H](C)N(C(=O)C2CCC2)C[C@@H]1C	none (no result: PAX8 reporter)
COc1cccc(NC(=O)C[C@H]2CC[C@@H]3[C@@H](COc4ccc(NC(=O)C5CCCCC5)cc4C(=O)N3C)O2)c1	none
O=C(C[C@H]1C[C@@H]2c3cc(NS(=O)(=O)c4ccc(F)cc4)ccc3O[C@@H]2[C@@H](CO)O1)N1CCc2ccccc2C1	PAX8 reporter 87.0, PGC1a acetyl inh 50.1
CCOC(=O)C1=C(c2ccccc2)OC(N)=C(C#N)C1c1cccs1 (stereo not given)	none (no result: SIRT5 inh, rRNA inh HTS, PAX8 reporter, EWS-Fli inh)
CCOC(=O)c1c(C)nc(C(Cl)(Cl)Cl)nc1N	rRNA inh HTS -36.6
COc1ccc(/C=N/NC(=O)Nc2cccc3nsnc23)cc1OC	PAX8 reporter 86.3 (no result: SIRT5 inh, LGR2 inh, PGC1a acetyl inh)
